Assay [1] in a line: qHTS to identify inhibitors of the type 1 interferon - major histocompatibility complex class I in skeletal muscle: primary screen against the NCATS Pharmaceutical Collection (AID 1347407).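 Further: luminescence of HiBiT knocked into endogenous HLA-B as interferon-induced MHC class I level; on the % scale 0 is the no-effect control and ±100 the full control effect.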 The procedure, abridged: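 Immortalized human myoblasts (C25cl48) with HiBiT knocked into endogenous HLA-B*08:01 were stimulated with 4.0 ng/ml IFN-beta and treated with compounds ([…] top 46 uM) for 24 hrs at 37 C. HiBiT lytic luminescence read.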
For orientation: qHTS replaces the single test concentration by a dilution series.

Assay [2] addresses Protein phosphatase 1D (Homo sapiens) (UniProt O15297). Briefly: RapidFire Mass Spectrometry qHTS Assay for Modulators of WT P53-Induced Phosphatase 1 (WIP1) (AID 1347424).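 Further: amount of dephosphorylated VEPPL-S-QETFS peptide product formed by WIP1; series mostly up to about 63 µM; plate controls were DMSO wells for no effect and GSK830371 inhibitor control at 10 µM for full effect.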 The method, boiled down: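 WIP1 (10 nM final) was preincubated 1 h at room temperature with compounds in Tris-HCl pH 7.5, 30 mM MgCl2, TCEP, EGTA, BSA; 2 uM VEPPL-pS-QETFS phosphopeptide was added for 5 min, quenched with formic acid, and dephosphorylated product quantified by RapidFire MS.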

For assay [3] the target is unchanged. In words: Rhodamine-PBP qHTS Assay for Modulators of WT P53-Induced Phosphatase 1 (WIP1) (AID 1347425). Further: % of control where 0% means no effect. The method, boiled down: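 Steps: enzyme with Rh-PBP sensor and compounds, room-temperature incubation of 1 hr, baseline read, addition of VEPPL-pS-QETFS (10 uM final), kinetic fluorescence reads at 525/598 nm. Activity equals final minus baseline signal.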

Assay [4] in a line: Primary qHTS for inhibitors of La Crosse Virus (LACV) - induced cell death in SH-SY5Y cells (AID 1508616).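 Further: top concentration of the series differs between compounds; 0% = infected DMSO wells and 100% = uninfected DMSO wells; higher means more rescue of cells from virus-induced death.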 The procedure, abridged:
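Protection against LACV-induced cell death is scored in SH-SY5Y cells exposed to compounds and virus (0.01 MOI) for 6 days. Data normalized to virus-infected DMSO wells and virus-free DMSO wells.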

Assay [5] addresses Calcium and integrin-binding protein 1 (Homo sapiens) (UniProt Q99828). Briefly: Primary qHTS for Identification of Calcium Integrin Binding Protein 1 (CIB1) Competitor (AID 1508620).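 Further: GST tagged CIB1 binding a fluorescein labelled alphaIIb integrin peptide tracer; top concentration of the series differs between compounds; on the % scale 0 is the no-effect control and ±100 the full control effect.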 The method, boiled down:
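Fluorescence polarization competition: CIB1-GST (1 uM final) preincubated with compound 15 min at room temperature, then FITC-labeled alphaIIb peptide (100 nM final) added for another 15 min. Polarization read at Ex 480/Em 540.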

The nature of assay [6]: Primary qHTS for small molecule stabilizers of the endoplasmic reticulum resident proteome: Secreted ER Calcium Modulated Protein (SERCaMP) assay (AID 1508630). Further: on the % scale 0 is the no-effect control and ±100 the full control effect. The method, boiled down: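 GLuc-SERCaMP-expressing SH-SY5Y cells, pretreated 16 h with compound, are challenged with thapsigargin to empty ER calcium stores; after 4 h, coelenterazine is added directly to the medium and luminescence is imaged.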

Assay [7] can be described thus: A High-Content qHTS Against Drug Library for the Identification of Small Molecules that Inhibit DYT1 Early Onset Primary Dystonia-Associated Cell Pathology (AID 1645839; calls by dose curve; further: potency means the concentration at half of the fitted maximal effect). The method, boiled down: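 Readout: %pathology, the punctate EGFP-TorsinA distribution from imaging, as the primary channel and cell count as the toxicity counterscreen. HEK293 Flp-In cells expressing delE TorsinA were induced with tetracycline and treated with compound for 48 h.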

The nature of assay [8]: qHTS to identify inhibitors of the type 1 interferon - major histocompatibility complex class I in skeletal muscle: primary screen against the NCATS Mechanism Interrogation Plate v5.0 (MIPE) Libary (AID 1347411).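 Further: plate controls were vehicle for no effect and reference inhibitor for full effect; nearly all actives have a fitted effect of over 65% in size.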 The procedure, abridged: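 Luminescence from HiBiT-tagged endogenous HLA-B*08:01 served as the MHC class I read-out. CRISPR-engineered C25cl48 human myoblasts received 4.0 ng/ml IFN-beta plus compound for 24 hrs, with an 11-point, 1:3 series topping at 46 uM final.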

Assay [9] in a line: Counterscreen qHTS for small molecule stabilizers of the endoplasmic reticulum resident proteome: GLuc-NoTag assay (AID 1508627).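 Further: SH-SY5Y cells given compound then 100 nM thapsigargin to empty ER calcium; series mostly up to about 76 µM; 0% = thapsigargin alone and -100% = DMSO vehicle control.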 The method, boiled down:
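SH-SY5Y cells stably expressing constitutively secreted GLuc (no SERCaMP tag) were pre-incubated 5 h, treated with compound for 19 h, then 100 nM thapsigargin for 4 h at 37C; medium GLuc read by coelenterazine luminescence.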
In general terms: A counterscreen serves to expose hits that act by an unwanted route or on another target.

Assay [10] can be described thus: Confirmatory qHTS for small molecule stabilizers of the endoplasmic reticulum resident proteome: Secreted ER Calcium Modulated Protein (SERCaMP) assay (AID 1508628). Further: potency means the concentration at half of the fitted maximal effect; nearly all actives have a fitted effect of over 40% in size. The method, boiled down:
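SH-SY5Y cells stably expressing GLuc-SERCaMP, treated 16 h with compound (primary 1.53, 7.67, 38.3 uM; confirmation 11 concentrations, up to 76.6 uM), then 100 nM thapsigargin for 4 h. Secreted Gaussia luciferase in medium read by coelenterazine luminescence.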

Assay [11] is described as follows: Cell Viability qHTS for small molecule stabilizers of the endoplasmic reticulum resident proteome (AID 1508629).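 Further: human SH-SY5Y neuroblastoma cells carrying the GLuc-SERCaMP reporter; compound exposure about 46 h in total before the viability read; on the % scale 0 is the no-effect control and ±100 the full control effect.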 Particulars: cell viability counter-screen, 100 nM thapsigargin for final 4 h.
In assay [12] the target is Single-stranded DNA cytosine deaminase (Homo sapiens) (UniProt Q9GZX7). In words: Validation qHTS assay for inhibitors of Activation Induced Cytidine Deaminase (AID): AID signal (AID 1347429). Further: on the % scale 0 is the no-effect control and ±100 the full control effect. The method, boiled down: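 Fluorescence at 540 nm excitation and 590 nm emission reports ssDNA cytosine deamination by AID, with UDG in the same well. Compound-treated reactions ran 4 hr at room temperature with DJC20/DJC23 substrate, followed by 30 min NaOH treatment.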

A short description of assay [13]: qHTS for inhibitors of adenylyl cyclases using a fission yeast platform: a pilot screen against the NCATS LOPAC library (AID 1347410).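 Further: plate controls were DMSO vehicle for no effect and DPI positive control for full effect.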 The method, boiled down:
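S. pombe CHP2027 (AC9-GNAS-PDE4D2) carrying PKA-repressed fbp1-GFP, incubated 18 h at 30C in EMM with LOPAC compounds at up to 57 uM. GFP gain-of-signal read by laser scanning cytometry; DMSO negative control.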

The target in assay [14] is Calcium and integrin-binding protein 1 (Homo sapiens) (UniProt Q99828). In words: Confirmatory qHTS for Identification of Calcium Integrin Binding Protein 1 (CIB1) Competitor (AID 1508617). Further: potency means the concentration at half of the fitted maximal effect; nearly all actives have a fitted effect of over 65% in size. The method, boiled down:
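Binding competition between test compounds and fluorescent alphaIIb peptide for 1 uM CIB1-GST is monitored by FP at 480/540 nm. Final compound range is up to 114 uM; unlabeled peptide serves as reference competitor.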

Unmarked numbers belong to inactive results. Inconclusive results are not listed. Activity calls are given as the source filed them. Unless noted, the call rests on the fitted dose curve; in most records, active means well fitted curve in the direction sought with a large enough effect; inconclusive means small, poorly fitted or top-dose-only effect, or another doubt; inactive means no such curve, though single readings can be large; an effect the other way counts as inactive or inconclusive.

Sequence of Calcium and integrin-binding protein 1 (Homo sapiens) (Q99828 whole entry, looked up): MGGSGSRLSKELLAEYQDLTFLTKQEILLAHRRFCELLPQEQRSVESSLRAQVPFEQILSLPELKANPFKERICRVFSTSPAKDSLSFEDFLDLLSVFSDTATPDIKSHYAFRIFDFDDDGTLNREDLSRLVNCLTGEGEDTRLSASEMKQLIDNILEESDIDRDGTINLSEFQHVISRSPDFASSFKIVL
Sequence of Single-stranded DNA cytosine deaminase (Homo sapiens) (Q9GZX7 whole entry, looked up): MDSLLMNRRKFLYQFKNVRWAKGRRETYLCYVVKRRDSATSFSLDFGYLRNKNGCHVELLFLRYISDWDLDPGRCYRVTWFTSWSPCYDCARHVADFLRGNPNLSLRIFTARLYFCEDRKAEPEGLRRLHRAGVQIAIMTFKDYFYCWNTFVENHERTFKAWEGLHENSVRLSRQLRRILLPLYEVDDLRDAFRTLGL
Sequence of Protein phosphatase 1D (Homo sapiens) (O15297 whole entry, looked up): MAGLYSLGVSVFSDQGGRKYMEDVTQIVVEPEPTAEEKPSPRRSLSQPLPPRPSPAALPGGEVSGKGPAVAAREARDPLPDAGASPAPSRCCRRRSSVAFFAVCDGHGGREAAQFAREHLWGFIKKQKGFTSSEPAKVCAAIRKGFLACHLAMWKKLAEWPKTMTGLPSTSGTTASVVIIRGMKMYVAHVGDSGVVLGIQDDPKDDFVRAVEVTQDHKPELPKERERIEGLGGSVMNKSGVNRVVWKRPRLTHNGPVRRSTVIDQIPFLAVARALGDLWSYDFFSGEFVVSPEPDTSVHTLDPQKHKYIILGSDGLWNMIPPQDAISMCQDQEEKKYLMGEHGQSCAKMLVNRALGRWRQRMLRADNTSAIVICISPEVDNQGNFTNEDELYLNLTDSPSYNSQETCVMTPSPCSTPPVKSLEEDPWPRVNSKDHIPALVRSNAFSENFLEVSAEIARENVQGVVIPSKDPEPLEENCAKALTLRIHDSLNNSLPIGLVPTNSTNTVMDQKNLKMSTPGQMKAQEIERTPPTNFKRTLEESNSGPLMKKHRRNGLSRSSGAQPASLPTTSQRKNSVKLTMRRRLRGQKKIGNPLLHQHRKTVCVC

In the case of `OCC(CO)N[C@H]1C[C@](O)(CO)[C@@H](O)[C@H](O)[C@H]1O`, the Potency result in assay [1] and in [6] was “inactive” throughout. The molecule was called inactive in assay [2], in assay [3], in assay [4] and in assay [5].
Regarding `CCC(=O)c1ccc(O)cc1`, the Potency result in assay [1], in assay [6] and in assay [7] was “inactive” in each case. Besides, the outcome in [2], in assay [3], in assay [4] and in [5] was inactive.
As to `CN(N=O)C(=O)N[C@@H]1[C@@H](O)[C@H](O)[C@@H](CO)O[C@@H]1O`, the Potency result in assay [1], in [8] and in [6] was “inactive” throughout. For the same molecule, the call in assay [2], in [3] and in assay [5] was inactive.
For the molecule `CN1CCCCC1CCN1c2ccccc2Sc2ccc(S(C)=O)cc21` (centres undefined), the Potency entry in assay [1] and in assay [9] was “inactive” in each case. Also, the call in [2], in assay [3], in [4] and in assay [5] was inactive. In addition, the Potency in [10] is 12.6 µM (active). Further, the max response in assay [11] is -1.8%.
Consider `CCCOC(=O)c1ccccc1`, for which the Potency result in [1] was “inactive”. In addition, the outcome in assay [2], in [3], in assay [4] and in assay [5] was inactive.
`COc1ccc2[nH]c(S(=O)Cc3ncc(C)c(OC)c3C)nc2n1` (centres undefined): the Potency entry in assay [1], in assay [8] and in assay [6] was “inactive” throughout. The call in assay [2], in [3] and in assay [4] was inactive.
As to `CCCCC(CC)COC(=O)c1ccccc1O` (centres undefined), the Potency result in assay [1], in assay [6] and in assay [7] was “inactive” throughout. Moreover, the molecule was classed as inactive in assay [2], in [3], in [4] and in assay [5].
On to `CN(C)CCCO[C@@H]1[C@H]2OC(C)(C)O[C@H]2O[C@@H]1C(O)CO` (some centres undefined), for which the Potency entry in assay [1] is “inactive”. Also, the molecule was classed as inactive in assay [2], in assay [3], in assay [4] and in [5].
With `CC(=O)CCC(=O)O`, the Potency entry in [1], in assay [6] and in assay [7] was “inactive” in each case. The outcome in [2], in assay [3], in assay [4] and in [5] was inactive.
`Cc1cc(CC(=O)O)n(C)c1C(=O)c1ccc(Cl)cc1`: the Potency entry in assay [1] and in [6] was “inactive” throughout. For the same molecule, the outcome in assay [2], in assay [3], in [4] and in [5] was inactive.
On to `CCCCN1CCCC[C@H]1C(=O)Nc1c(C)cccc1C`, for which the Potency result in [1], in assay [6] and in assay [7] was “inactive” each time. Moreover, the molecule was called inactive in assay [2], in [3], in assay [4] and in [5].
As for `NC(=O)NNc1ccccc1`, the Potency result in assay [1] and in assay [6] was “inactive” each time. Further, the call in [2], in [3], in [4] and in assay [5] was inactive.
As to `NC(=O)c1ncn([C@@H]2O[C@H](CO)[C@@H](O)[C@H]2O)c1N`, the Potency result in assay [1], in [8] and in [7] was “inactive” each time. Besides, the molecule was classed as inactive in assay [2], in assay [3], in [4] and in assay [5].
Consider `NC1CCN(c2cccc(Cl)n2)CC1`, for which the Potency result in [1], in assay [12] and in [6] was “inactive” in each case. Also, the call in assay [2], in [3], in [4] and in assay [5] was inactive.
Consider `C=Cc1c(C)c2cc3[nH]c(cc4nc(cc5nc(cc1[nH]2)C(C)=C5CCC(=O)O)C(CCC(=O)O)=C4C)c(C)c3C=C`, for which the Potency result in assay [1], in [12] and in assay [6] was “inactive” each time. Moreover, the molecule was classed as inactive in assay [13] and in assay [3]. In assay [14], the Potency was 25.1 µM (active).
For `OCCN1CCN(CCCN2c3ccccc3Sc3ccc(Cl)cc32)CC1`, the Potency entry in [1], in assay [12] and in [6] was “inactive” each time. Moreover, the molecule was classed as inactive in assay [13], in assay [2] and in assay [4]. In assay [7], the Potency was 3.98 µM (active).
On to `CC1(C)S[C@@H]2[C@H](NC(=O)Cc3ccccc3)C(=O)N2[C@H]1C(=O)O` (tested in a mixture with another compound), for which the Potency entry in assay [1] is “inactive”. The call in [2], in assay [3], in assay [4] and in assay [5] was inactive.
For `Nc1ccc(S(=O)(=O)Nc2ccc(Cl)nn2)cc1`, the Potency entry in [1], in assay [6] and in [7] was “inactive” in each case. Besides, the result in assay [2], in assay [3], in [4] and in assay [5] was inactive.
Regarding `CS(=O)(=O)c1ccc([C@@H](O)[C@@H](CF)NC(=O)C(Cl)Cl)cc1`, in [1], the Potency result was “inactive”. For the same molecule, the molecule was called inactive in assay [2], in [3], in assay [4] and in assay [5].
As to `CC(=O)Nc1ccc(/C=N/NC(N)=S)cc1`, the Potency entry in assay [1], in assay [6] and in assay [7] was “inactive” each time. The outcome in assay [2], in [3], in assay [4] and in assay [5] was inactive.
On to `O=S(=O)(O)c1cc(I)c(O)c2ncccc12`, for which the Potency result in [1], in assay [6] and in assay [7] was “inactive” each time. The molecule was called inactive in [2], in [3], in assay [4] and in [5].
Regarding `O=C(O)c1ccccc1-c1ccc(C(F)(F)F)cc1`, the Potency entry in [1], in assay [6] and in assay [7] was “inactive” each time. Besides, the molecule was called inactive in assay [2], in assay [3] and in [5].
As to `Cc1cc(O)cc2c1O[C@](C)(CCC[C@H](C)CCC[C@H](C)CCCC(C)C)CC2`, the Potency result in [1], in [6] and in [7] was “inactive” throughout. The molecule was classed as inactive in [2], in assay [3] and in assay [5].
Take `O=C(O)Cc1sc(-c2ccccc2)nc1-c1ccc(Cl)cc1`: the Potency entry in assay [1], in assay [6] and in assay [7] was “inactive” in each case. Also, the molecule was classed as inactive in [2], in assay [3] and in assay [4].
Consider `Cc1cc2c(cc1S(N)(=O)=O)S(=O)(=O)CCC2`, for which the Potency result in assay [1] and in assay [7] was “inactive” each time. Besides, the molecule was classed as inactive in assay [2], in assay [3], in [4] and in assay [5].
As for `c1ccc2c(CC3=NCCN3)cccc2c1`, the Potency result in assay [1], in assay [6] and in assay [7] was “inactive” each time. For the same molecule, the result in [2], in assay [3], in assay [4] and in [5] was inactive.
Regarding `Cc1cccc(C)c1NC(=O)CN(CC(=O)O)CC(=O)O`, the Potency result in assay [1] and in [7] was “inactive” throughout. For the same molecule, the call in assay [2], in assay [3], in assay [4] and in assay [5] was inactive.
`CC1CC(OC(=O)C(O)c2ccccc2)CC(C)(C)N1C` (centres undefined): the Potency entry in assay [1] is “inactive”. Besides, the outcome in [2], in assay [3] and in assay [5] was inactive.
For the molecule `COc1cc(C(=O)N2CCOCC2)cc(OC)c1OC`, the Potency result in assay [1] and in [7] was “inactive” each time. Further, the result in [2], in assay [3], in [4] and in assay [5] was inactive.
`CCCCOC(=O)c1ccc(O)cc1`: the Potency result in [1] and in assay [7] was “inactive” in each case. Besides, the outcome in assay [2], in assay [3], in assay [4] and in [5] was inactive.
`NC(=O)N/N=C/c1ccc([N+](=O)[O-])o1`: the Potency result in assay [1], in [6] and in assay [7] was “inactive” throughout. In addition, the result in assay [2], in assay [3], in assay [4] and in [5] was inactive.

The values above are taken from PubChem BioAssay (NCATS).
